Binding signal data for eight sequences are collected here from article PMC7862700, “An all-to-all approach to the identification of sequence-specific readers for epigenetic DNA modifications on cytosine”.

Holding throughout (assay): DAPPL (digital affinity profiling via proximity ligation, sequencing); 10 mM Tris-HCl pH 7.5, 50 mM NaCl, 1 mM DTT, 4% glycerol, room temperature, 30 min; GST-TFs on glutathione beads, 16-mer random dsDNA library, 0.1% formaldehyde crosslink after washing; high values mean tight binding
Holding throughout (details): protein: recombinant; tags: N-terminal GST; dsDNA, one strand shown

The target in one assay is T1, ERF (Homo sapiens, UniProt P50548 1-548).
T1 sequence: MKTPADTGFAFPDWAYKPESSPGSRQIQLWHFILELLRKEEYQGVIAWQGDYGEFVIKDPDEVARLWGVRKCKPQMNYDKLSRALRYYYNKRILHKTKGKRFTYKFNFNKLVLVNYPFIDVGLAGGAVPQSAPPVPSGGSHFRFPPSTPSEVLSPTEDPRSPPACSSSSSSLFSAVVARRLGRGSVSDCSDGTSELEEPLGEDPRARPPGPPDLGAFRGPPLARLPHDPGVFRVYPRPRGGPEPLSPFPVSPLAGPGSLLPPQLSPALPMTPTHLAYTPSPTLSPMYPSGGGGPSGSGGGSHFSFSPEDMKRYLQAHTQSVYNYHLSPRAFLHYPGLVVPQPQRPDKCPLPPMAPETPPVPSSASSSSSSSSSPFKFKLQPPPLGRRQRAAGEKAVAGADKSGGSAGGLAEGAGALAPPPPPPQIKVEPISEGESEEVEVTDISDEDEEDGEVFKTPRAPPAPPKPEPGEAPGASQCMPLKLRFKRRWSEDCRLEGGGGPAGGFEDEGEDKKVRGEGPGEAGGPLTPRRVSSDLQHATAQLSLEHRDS
A digest of the protocol:
(§1)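 Beads coated with glutathione captured GST-fused human transcription factors that had been expressed in yeast, and the factors were then given DNA barcodes and pooled with a tag-only sample. The pools were incubated with 200 nmole of a random double-stranded 16-mer DNA library in Tris/NaCl/DTT/glycerol buffer for 30 min at room temperature, washed, crosslinked with 0.1% formaldehyde and proximity-ligated with BsaI/T4 ligase at 37 °C for 1 h. PCR amplification and Illumina NextSeq500 sequencing came last. Binding signal is each hexamer's read frequency for a factor divided by its frequency for the tag-only sample.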

The target of a further assay is T2, ETV3L (Homo sapiens, UniProt Q6ZN32 1-361).
T2 sequence: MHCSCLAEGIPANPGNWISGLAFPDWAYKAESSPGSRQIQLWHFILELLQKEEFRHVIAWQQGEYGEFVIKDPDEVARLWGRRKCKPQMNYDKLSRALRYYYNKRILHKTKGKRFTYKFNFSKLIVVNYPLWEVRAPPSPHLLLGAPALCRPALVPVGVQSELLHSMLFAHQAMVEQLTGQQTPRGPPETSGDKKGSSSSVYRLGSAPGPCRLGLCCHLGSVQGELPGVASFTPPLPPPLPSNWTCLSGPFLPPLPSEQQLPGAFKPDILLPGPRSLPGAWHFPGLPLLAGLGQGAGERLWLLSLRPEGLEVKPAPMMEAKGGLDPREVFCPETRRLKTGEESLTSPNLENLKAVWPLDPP
A digest of the protocol:
as §1

Another assay addresses T3, ETS2 (Homo sapiens, UniProt P15036 1-469).
T3 sequence: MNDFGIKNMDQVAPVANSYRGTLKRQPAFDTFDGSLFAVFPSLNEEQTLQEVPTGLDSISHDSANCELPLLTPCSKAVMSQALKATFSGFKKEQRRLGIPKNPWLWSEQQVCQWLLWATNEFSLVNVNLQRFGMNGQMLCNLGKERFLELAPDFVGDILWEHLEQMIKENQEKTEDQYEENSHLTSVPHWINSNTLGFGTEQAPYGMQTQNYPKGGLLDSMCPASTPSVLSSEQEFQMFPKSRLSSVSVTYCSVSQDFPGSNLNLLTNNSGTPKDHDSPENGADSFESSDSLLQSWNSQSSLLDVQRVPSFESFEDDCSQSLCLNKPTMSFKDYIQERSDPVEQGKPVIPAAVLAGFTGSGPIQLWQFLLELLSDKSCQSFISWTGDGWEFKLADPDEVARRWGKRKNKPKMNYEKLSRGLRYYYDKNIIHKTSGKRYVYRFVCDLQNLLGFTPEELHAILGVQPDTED
A digest of the protocol:
as §1

The target in another assay is T4, SPDEF (Homo sapiens, UniProt O95238 1-335).
T4 sequence: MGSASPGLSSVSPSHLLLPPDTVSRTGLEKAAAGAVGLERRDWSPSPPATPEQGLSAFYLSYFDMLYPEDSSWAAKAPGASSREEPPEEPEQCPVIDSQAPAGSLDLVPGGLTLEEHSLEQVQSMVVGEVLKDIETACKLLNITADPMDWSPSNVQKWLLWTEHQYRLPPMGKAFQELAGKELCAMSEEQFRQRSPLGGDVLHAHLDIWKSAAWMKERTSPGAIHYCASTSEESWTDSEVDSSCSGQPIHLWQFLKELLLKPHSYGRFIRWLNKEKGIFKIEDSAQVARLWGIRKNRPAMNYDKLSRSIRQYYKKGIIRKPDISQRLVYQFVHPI
A digest of the protocol:
as §1

The target of the next assay is T5, ETV7 (Homo sapiens, UniProt Q9Y603 1-341).
T5 sequence: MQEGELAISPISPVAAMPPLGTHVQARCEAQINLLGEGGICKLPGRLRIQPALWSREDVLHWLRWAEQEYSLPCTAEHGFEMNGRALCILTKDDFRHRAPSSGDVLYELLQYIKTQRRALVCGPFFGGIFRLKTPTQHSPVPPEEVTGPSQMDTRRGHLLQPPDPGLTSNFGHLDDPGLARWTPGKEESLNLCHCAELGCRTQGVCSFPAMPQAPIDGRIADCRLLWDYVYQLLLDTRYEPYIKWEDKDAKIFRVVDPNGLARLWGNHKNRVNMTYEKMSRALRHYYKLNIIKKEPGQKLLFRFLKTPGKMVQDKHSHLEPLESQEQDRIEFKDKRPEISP
A digest of the protocol:
as §1

In a further assay the target is T6, ELF5 (Homo sapiens, UniProt Q9UKW6-2 1-255).
T6 sequence: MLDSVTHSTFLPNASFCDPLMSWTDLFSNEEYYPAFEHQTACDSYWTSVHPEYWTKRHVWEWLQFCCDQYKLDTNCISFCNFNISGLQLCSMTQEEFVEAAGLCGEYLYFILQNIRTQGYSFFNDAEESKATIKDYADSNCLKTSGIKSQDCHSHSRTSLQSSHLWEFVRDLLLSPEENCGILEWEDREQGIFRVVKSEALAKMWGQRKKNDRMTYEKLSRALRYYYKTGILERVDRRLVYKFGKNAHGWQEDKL
A digest of the protocol: as §1

The target of the next assay is T7, ETV3 (Homo sapiens, UniProt P41162-2 1-143).
T7 sequence: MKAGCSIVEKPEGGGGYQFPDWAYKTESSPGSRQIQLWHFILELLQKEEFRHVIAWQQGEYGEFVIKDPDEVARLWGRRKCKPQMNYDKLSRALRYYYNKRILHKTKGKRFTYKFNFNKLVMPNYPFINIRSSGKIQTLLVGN
A digest of the protocol: as §1

The next assay deals with ETV6 (Homo sapiens, UniProt P41212 1-452). A digest of the protocol: as §1
Sequence of ETV6 (P41212 whole entry): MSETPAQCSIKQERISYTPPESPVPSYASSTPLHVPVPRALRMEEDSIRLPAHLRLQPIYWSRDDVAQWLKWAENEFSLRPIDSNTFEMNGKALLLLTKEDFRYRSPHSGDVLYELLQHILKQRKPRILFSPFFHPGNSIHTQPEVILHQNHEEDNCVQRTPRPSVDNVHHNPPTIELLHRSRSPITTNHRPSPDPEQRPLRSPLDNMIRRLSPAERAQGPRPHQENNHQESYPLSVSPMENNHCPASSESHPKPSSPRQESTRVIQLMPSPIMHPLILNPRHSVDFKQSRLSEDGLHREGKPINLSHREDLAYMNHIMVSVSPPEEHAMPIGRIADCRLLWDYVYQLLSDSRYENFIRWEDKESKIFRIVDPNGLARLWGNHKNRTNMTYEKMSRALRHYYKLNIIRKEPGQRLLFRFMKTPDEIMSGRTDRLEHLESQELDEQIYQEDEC

In the case of TAATGA, the binding signal in the assay with ERF is 1.26 fold enrichment (6-mer frequency, TF over GST control); in the assay with ETV3L it was 1.24 fold enrichment (6-mer frequency, TF over GST control); with ETS2, 1.2 fold enrichment (6-mer frequency, TF over GST control); with SPDEF it was 1.11 fold enrichment (6-mer frequency, TF over GST control); with ETV7, 1.18 fold enrichment (6-mer frequency, TF over GST control); with ELF5, 1.12 fold enrichment (6-mer frequency, TF over GST control). Moreover, the binding signal with ETV3 was 1.1 fold enrichment (6-mer frequency, TF over GST control); with ETV6, 1.21 fold enrichment (6-mer frequency, TF over GST control).

With TTTCAA, the binding signal in the assay with ERF is 1.22 fold enrichment (6-mer frequency, TF over GST control); with ETV3L, 1.28 fold enrichment (6-mer frequency, TF over GST control); with ETS2, 1.24 fold enrichment (6-mer frequency, TF over GST control); with SPDEF, 1.16 fold enrichment (6-mer frequency, TF over GST control); with ETV7 it was 1.3 fold enrichment (6-mer frequency, TF over GST control); with ELF5 it was 1.26 fold enrichment (6-mer frequency, TF over GST control). For the same sequence, the binding signal was 1.31 fold enrichment (6-mer frequency, TF over GST control) in the assay with ETV3 and 1.21 fold enrichment (6-mer frequency, TF over GST control) in the assay with ETV6.

With ATATTG, the binding signal was 1.31 fold enrichment (6-mer frequency, TF over GST control) with ERF; 1.41 fold enrichment (6-mer frequency, TF over GST control) with ETV3L; 1.36 fold enrichment (6-mer frequency, TF over GST control) in the assay with ETS2; 1.43 fold enrichment (6-mer frequency, TF over GST control) with SPDEF; 1.33 fold enrichment (6-mer frequency, TF over GST control) with ETV7; 1.34 fold enrichment (6-mer frequency, TF over GST control) with ELF5. Also, the binding signal is 1.35 fold enrichment (6-mer frequency, TF over GST control) in the assay with ETV3 and 1.42 fold enrichment (6-mer frequency, TF over GST control) with ETV6.

Take ATACTT: the binding signal with ERF is 1.66 fold enrichment (6-mer frequency, TF over GST control); with ETV3L it was 1.59 fold enrichment (6-mer frequency, TF over GST control); with ETS2, 1.59 fold enrichment (6-mer frequency, TF over GST control); with SPDEF, 1.63 fold enrichment (6-mer frequency, TF over GST control); with ETV7 it was 1.69 fold enrichment (6-mer frequency, TF over GST control); with ELF5, 1.84 fold enrichment (6-mer frequency, TF over GST control). Further, the binding signal with ETV3 was 1.63 fold enrichment (6-mer frequency, TF over GST control); in the assay with ETV6, 1.87 fold enrichment (6-mer frequency, TF over GST control).

For TGCCAC, the binding signal in the assay with ERF was 1.14 fold enrichment (6-mer frequency, TF over GST control); with ETV3L it was 1.28 fold enrichment (6-mer frequency, TF over GST control); in the assay with ETS2, 1.23 fold enrichment (6-mer frequency, TF over GST control); with SPDEF, 1.15 fold enrichment (6-mer frequency, TF over GST control); with ETV7 it was 1.21 fold enrichment (6-mer frequency, TF over GST control); with ELF5, 1.16 fold enrichment (6-mer frequency, TF over GST control). The binding signal was 1.18 fold enrichment (6-mer frequency, TF over GST control) with ETV3 and 1.24 fold enrichment (6-mer frequency, TF over GST control) in the assay with ETV6.

Turning to GGGCTA, the binding signal with ERF is 1.02 fold enrichment (6-mer frequency, TF over GST control); in the assay with ETV3L, 1.18 fold enrichment (6-mer frequency, TF over GST control); with ETS2, 1.2 fold enrichment (6-mer frequency, TF over GST control); with SPDEF, 1.09 fold enrichment (6-mer frequency, TF over GST control); with ETV7, 1.06 fold enrichment (6-mer frequency, TF over GST control); in the assay with ELF5 it was 1.09 fold enrichment (6-mer frequency, TF over GST control). In addition, the binding signal with ETV3 is 1.12 fold enrichment (6-mer frequency, TF over GST control); in the assay with ETV6, 1.13 fold enrichment (6-mer frequency, TF over GST control).

In the case of GCTCTG, the binding signal in the assay with ERF was 1.03 fold enrichment (6-mer frequency, TF over GST control); in the assay with ETV3L it was 1.23 fold enrichment (6-mer frequency, TF over GST control); with ETS2 it was 1.12 fold enrichment (6-mer frequency, TF over GST control); with SPDEF it was 1.06 fold enrichment (6-mer frequency, TF over GST control); with ETV7 it was 1.17 fold enrichment (6-mer frequency, TF over GST control); in the assay with ELF5 it was 1.02 fold enrichment (6-mer frequency, TF over GST control). Moreover, the binding signal with ETV3 was 1.17 fold enrichment (6-mer frequency, TF over GST control); with ETV6 it was 1.17 fold enrichment (6-mer frequency, TF over GST control).

Turning to TAGGAA, the binding signal was 1.17 fold enrichment (6-mer frequency, TF over GST control) with ERF; 1.15 fold enrichment (6-mer frequency, TF over GST control) in the assay with ETV3L; 1.19 fold enrichment (6-mer frequency, TF over GST control) with ETS2; 1.11 fold enrichment (6-mer frequency, TF over GST control) with SPDEF; 1.04 fold enrichment (6-mer frequency, TF over GST control) in the assay with ETV7; 1.29 fold enrichment (6-mer frequency, TF over GST control) with ELF5. In addition, the binding signal with ETV3 was 1.22 fold enrichment (6-mer frequency, TF over GST control); with ETV6, 1.37 fold enrichment (6-mer frequency, TF over GST control).
